CYP2C9 inh: blockers of cytochrome P450 2C9 activity – biochemical, luminescence, ADME assay, primary screen; actives 20% (n = 96,000); CYP2C9 Supersomes, luciferin-H conversion; inhibition, % at 5 µM; P11712;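 active = blocking of liver enzyme CYP2C9 beyond about 50% at 5 µM, limit read from the data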
Target sequence (P11712 whole entry, looked up): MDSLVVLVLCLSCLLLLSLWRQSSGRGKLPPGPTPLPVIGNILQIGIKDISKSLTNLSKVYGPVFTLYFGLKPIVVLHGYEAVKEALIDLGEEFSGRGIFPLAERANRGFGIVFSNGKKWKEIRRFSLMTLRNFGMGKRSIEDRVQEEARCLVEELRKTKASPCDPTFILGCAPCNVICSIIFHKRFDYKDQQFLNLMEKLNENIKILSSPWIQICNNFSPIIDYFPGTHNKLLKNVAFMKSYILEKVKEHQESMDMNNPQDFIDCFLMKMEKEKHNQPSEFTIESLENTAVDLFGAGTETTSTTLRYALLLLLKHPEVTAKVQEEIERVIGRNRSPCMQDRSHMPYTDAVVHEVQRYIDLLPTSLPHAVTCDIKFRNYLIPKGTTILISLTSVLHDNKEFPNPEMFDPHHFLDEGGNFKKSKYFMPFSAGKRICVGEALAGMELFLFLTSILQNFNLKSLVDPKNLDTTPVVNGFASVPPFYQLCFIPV
CYP2C9 activ: human CYP2C9 activators, primary screen, biochemical, luminescence; recombinant CYP2C9, luciferin-H conversion; stronger effect = higher value; factor 1 = untreated enzyme, 0 = blocked; activation factor at 5 µM; actives 1.4% (n = 96,000);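 active = activation factor of 2 or more for CYP2C9 at a 5 µM dose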
Cav32 inh: Cav3.2 calcium influx blockers – cell-based, Fluo-4 calcium fluorescence, FDSS, MLSMR library, primary screen. Cav3.2-expressing cells; stronger effect = lower value. B-score at 10 µM. actives 4% (n = 100,000);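 active = single-dose well whose peak fluorescence ratio is a statistical outlier from its plate by either plate-standardised score or position-corrected B-score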
CYP2C19 inhib: blockers of cytochrome P450 2C19 activity – biochemical, luminescence, ADME assay, primary screen; actives 21% (n = 96,000); P33261; inhibition, % at 5 µM; CYP2C19 Supersomes, luciferin-H EGE luminescence, 30 min;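 active = CYP2C19 inhibition above a set limit at 5 µM in the primary screen, cut at about 50% in these data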
CYP2C19 act: human CYP2C19 activators, primary screen, biochemical, luminescence; recombinant CYP2C19, luciferin-H EGE luminescence; stronger effect = higher value; 0 = fully inhibited enzyme, 1 = untreated enzyme; activation factor at 5 µM; 96,000 tested, under 10 active; AID 1025, 2008;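 active = activation factor of at least 2 at 5 µM in the primary screen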
Of the large screens only hits and unclear results are named; the others gave an inactive call. Shown are actives, neighbours in structure and some others; about 27% of the full set was active somewhere.

O=C(CCCC(=O)N1CCc2ccccc21)N1CCc2ccccc21	none (no result: Cav32 inh)
O=c1c2ccccc2nc(-c2ccco2)n1Cc1ccccc1	none
CCCC(=O)Nc1c2c(nn1-c1ccc(OC)cc1)CS(=O)(=O)C2	none
COc1ccc(CCN2C(=O)C(O)=C(C(C)=O)C2c2ccccc2OC)cc1OC (stereo not given)	none
CCC1S/C(=C(\C#N)C(=O)NCc2ccco2)N(c2ccc(F)cc2)C1=O (stereo not given)	none
CCn1c(=O)c(C(=O)Nc2cnccn2)c(O)c2ccccc21	none (no result: Cav32 inh)
COc1ccc(N2CCN(C(=O)CN(c3ccccc3)S(C)(=O)=O)CC2)cc1	none
COc1ccc(/C=C2/N=C(c3cccs3)OC2=O)cc1OC(C)C	CYP2C9 inh 72
O=C(Nc1nnc(-c2ccccc2Cl)o1)c1ccc(S(=O)(=O)N2CCCCCC2)cc1	CYP2C9 inh 54, Cav32 inh -7.1
COCCN(CCOC)S(=O)(=O)c1ccc(C(=O)Nc2nc(-c3ccncc3)cs2)cc1	CYP2C9 inh 69, CYP2C19 inhib 56
C#CCNC(=O)C1=C[C@@H](c2ccc(C(F)(F)F)cc2)C[C@@H](OCc2ccc(CO)cc2)O1	none (no result: CYP2C9 inh, CYP2C9 activ, CYP2C19 inhib, CYP2C19 act)
Cc1ccc(S(=O)(=O)N2CCN(C(=O)CN3CCN(C)CC3)C2)cc1	none
Cc1cc(C(=O)CSc2nc3ccc(Cl)cc3[nH]2)c(C)n1CC1CCCO1 (stereo not given)	CYP2C9 inh 92, CYP2C19 inhib 96
O=C(COc1ccc(Cl)cc1)N1CCN(C(=O)c2cccc(F)c2)CC1	none
Cc1ccc2[nH]c(=O)c(CN(Cc3cccs3)Cc3nnnn3Cc3ccccc3)cc2c1	CYP2C9 inh 59.5, CYP2C19 inhib 92.7
C=CCC(C)(NCc1ccccc1)c1ccco1 (stereo not given)	none
COc1ccc(OC)c(C(=O)Cn2nnc3ccccc3c2=O)c1	none
O=C(NCCc1nc2ccccc2[nH]1)c1ccco1	CYP2C19 inhib 55
COCCN(CC(=O)NC1CCCCC1)C(=O)CSc1nc2ccccc2o1	CYP2C19 inhib 92.1
O=C(CSc1n[nH]c(-c2cccnc2)n1)Nc1ccccc1	none (no result: CYP2C9 inh, CYP2C9 activ, CYP2C19 inhib, CYP2C19 act)
Cn1c(=O)c2c(-c3ccc(C(C)(C)C)cc3)n(N3CCOCC3)cc2n(C)c1=O	none
CC(Oc1ccc2oc(-c3ccccc3)c(C(=O)O)c2c1)C(=O)O (stereo not given)	none
O=C(NC1CS(=O)(=O)CC1NCc1ccco1)c1ccccc1 (stereo not given)	none
CCn1ccc(C(=O)Oc2ccc(C(C)C)cc2)n1	none
COC(=O)c1nc2n(n1)C(c1ccccc1OC)C1=C(CCCC1=O)N2 (stereo not given)	none
COc1ccc(Cl)cc1N(CC(=O)Nc1ccccc1C(=O)NCc1ccco1)S(C)(=O)=O	CYP2C9 inh 51
c1cncc(-c2nnc(SCc3nc4ccccc4[nH]3)o2)c1	CYP2C19 inhib 70
CCOC(=O)C(NC(=O)c1ccccc1)(N1CCCC1=O)C(F)(F)F (stereo not given)	CYP2C19 inhib 53
Fc1ccc(NC(=S)N/N=C/c2ccc(F)c(F)c2)c(F)c1	CYP2C19 inhib 54.1
S=C(NCc1ccco1)Nc1ccc(Cl)c(Cl)c1	CYP2C19 inhib 53
Cc1ccc(C(N)=O)cc1S(=O)(=O)Nc1cccc(C)c1C	CYP2C19 inhib 99
Cc1cccc(NS(=O)(=O)c2cccc3nsnc23)c1	CYP2C19 inhib 76.4
CCN(CC)C(=O)CSc1nc2ccccc2c(=O)n1OC(C)C	CYP2C9 inh 58
CCOC(=O)CNc1c(-c2ccc(Cl)cc2)nc2cnccn12	CYP2C9 inh 74, CYP2C19 inhib 89 (no result: Cav32 inh)
COC(=O)c1ccc(C)c(NC(=O)c2c(-c3ccccc3)noc2C)c1	CYP2C19 inhib 69
COc1ccc(CNC(=O)C(c2ccncc2)N(C(=O)Cc2cccs2)c2ccccc2C)cc1 (stereo not given)	CYP2C19 inhib 54.3
CC(=O)c1ccc(NS(=O)(=O)c2ccc(CC(C)C)cc2)cc1	CYP2C9 inh 86, CYP2C19 inhib 67
CCOC(=O)N1CCN(C(=O)c2cccc(OC)c2O)CC1	CYP2C19 inhib 57.3
CC(=O)N1[C@H](C)C=C[C@]1(Cc1ccccc1)C(=O)O	none (no result: CYP2C9 inh, CYP2C9 activ, CYP2C19 inhib, CYP2C19 act)
CCOc1ccc(-c2nc(CSCC(=O)N3CCN(C(=O)c4ccco4)CC3)c(C)o2)cc1	CYP2C9 inh 80
CCOc1ccc(Nc2nc(Cc3nnc(SCC(=O)NCC4CCCO4)n3C)cs2)cc1 (stereo not given)	none (no result: Cav32 inh)
O=C(O)c1cccc(COc2ccccc2Cl)c1	CYP2C9 inh 95.4, CYP2C19 inhib 96.6
O=C(Nc1ccc(F)cc1F)NC1CC(=O)N(Cc2ccccc2)C1 (stereo not given)	none (no result: CYP2C9 inh, CYP2C9 activ, CYP2C19 inhib, CYP2C19 act)
O=C(Nc1ccc(F)cc1)N1CCn2c(nc3ccccc32)C1	none
O=C(COc1ccc(Cl)cc1Cl)NCCC1=CCCCC1	none
N#CCCn1c2ccccc2c2nc3ccccc3nc21	none
Cc1cccc(C)c1NC(=O)CSc1nnc(-c2ccco2)c(-c2ccco2)n1	none
CCCCn1c(NC(=O)c2ccccc2Cl)c(C#N)c2nc3ccccc3nc21	Cav32 inh -8.8
CCOC(=O)Nc1ccc2c(c1)N(C(=O)OC)c1ccccc1CC2	CYP2C9 inh 85, CYP2C19 inhib 70
CCN1CCN(Cc2ccc(NC(=O)c3cc(NC(=O)c4cnnc5ccccc45)cc(OC)c3)cc2C(F)(F)F)CC1	none (no result: CYP2C9 inh, CYP2C9 activ, CYP2C19 inhib, CYP2C19 act)
CCc1noc(C)c1C(=O)Nc1sc(C(=O)N(C)C)c(C)c1C(=O)OC	CYP2C9 inh 60
Cc1[nH]c2ccccc2c1Cc1n[nH]c(=S)n1C	none (no result: CYP2C9 inh, CYP2C9 activ, CYP2C19 inhib, CYP2C19 act)
Cc1cc(C)cc(C(=O)N2CC(C)OC(C)C2)c1 (stereo not given)	CYP2C9 inh 88
COc1ncnc2c1N[C@@](C)(O)c1c(F)c(F)c(F)c(F)c1S2	CYP2C19 inhib 85.9
CCSc1nnc([C@H](C)NC(=O)OC(C)(C)C)o1	none
CCOC(=O)c1[nH]c(CSc2nnnn2-c2ccccc2C)c(C(=O)OCC)c1C	CYP2C9 inh 54
COc1ccc(-n2c(C)cc(C=O)c2C)cc1Cl	CYP2C19 inhib 59.1
CCCC(=O)c1c(C)c2ccccc2n1C	none
COc1ccc(OC)c(N(CC(=O)Nc2ccccc2C(=O)NCc2ccco2)S(C)(=O)=O)c1	CYP2C9 inh 91, CYP2C19 inhib 90
COc1ccc(/C=C(/C(=O)Nc2ccccc2C(=O)NC(C)C)c2ccccc2)cc1	CYP2C9 inh 60 (no result: Cav32 inh)
Cc1cc(C)c2nc(N3CCC(C(=O)N4CCN(c5ncccn5)CC4)CC3)sc2c1	none
CSCCC(NC(=O)OC(C)(C)C)C(=O)NC(CC(C)C)C(N)=O (stereo not given)	none
Nc1nc(SCc2ccc(Cl)cc2)[nH]c(=O)c1-c1ccccc1	none (no result: CYP2C9 inh, CYP2C9 activ, CYP2C19 inhib, CYP2C19 act)
